Only some compounds are listed: those with a hit (about 2.2% of all), similar ones and a draw of the others.
VLA-4 inh = inhibition in a human VLA-4 binding assay. P13612. VLA-4 expressing cells, ligand binding flow cytometry. inhibition, % (about 7 µM as worked out from the volumes in the protocol). 0.2% of 330,000 active. AID 2557; in the data active means inhibition above about 50%
Target sequence (P13612 whole entry, looked up): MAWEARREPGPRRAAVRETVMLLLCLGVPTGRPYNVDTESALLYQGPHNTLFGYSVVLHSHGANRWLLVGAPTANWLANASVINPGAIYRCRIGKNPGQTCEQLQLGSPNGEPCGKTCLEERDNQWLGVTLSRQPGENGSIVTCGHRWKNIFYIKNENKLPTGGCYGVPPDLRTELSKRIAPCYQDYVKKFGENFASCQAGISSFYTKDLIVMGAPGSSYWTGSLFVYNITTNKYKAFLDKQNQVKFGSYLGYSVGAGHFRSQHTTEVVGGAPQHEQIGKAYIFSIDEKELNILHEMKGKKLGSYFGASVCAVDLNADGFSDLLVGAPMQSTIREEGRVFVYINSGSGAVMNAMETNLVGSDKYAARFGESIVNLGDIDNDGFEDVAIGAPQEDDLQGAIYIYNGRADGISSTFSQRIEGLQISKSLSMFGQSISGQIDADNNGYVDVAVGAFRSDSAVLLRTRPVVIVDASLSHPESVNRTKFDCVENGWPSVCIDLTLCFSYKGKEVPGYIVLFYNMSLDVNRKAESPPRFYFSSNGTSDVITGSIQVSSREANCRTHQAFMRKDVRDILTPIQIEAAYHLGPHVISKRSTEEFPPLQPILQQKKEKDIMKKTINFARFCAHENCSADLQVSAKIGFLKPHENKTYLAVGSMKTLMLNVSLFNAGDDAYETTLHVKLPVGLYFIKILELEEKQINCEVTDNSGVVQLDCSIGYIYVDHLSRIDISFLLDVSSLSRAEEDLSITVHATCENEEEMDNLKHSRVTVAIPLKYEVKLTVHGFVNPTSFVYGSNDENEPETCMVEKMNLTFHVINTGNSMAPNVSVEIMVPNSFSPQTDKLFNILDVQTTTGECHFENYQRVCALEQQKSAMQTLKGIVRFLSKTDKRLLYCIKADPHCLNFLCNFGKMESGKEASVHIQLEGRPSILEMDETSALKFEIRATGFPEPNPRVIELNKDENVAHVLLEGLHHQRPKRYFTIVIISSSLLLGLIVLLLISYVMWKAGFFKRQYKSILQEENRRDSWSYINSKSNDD
CHT allo act = allosteric activators of human choline transporter CHT. 0.49% of 310,000 active. B-score at 10 µM. CHT-expressing cells, membrane potential dye, choline EC20; active compounds read high; LV-AA mutant CHT in HEK293 cells. Q9GZV3;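 active means initial fluorescence not abnormally high and integrated response B-score, plate-corrected, over 3 SD above library mean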
Platelet DG rel = modulates dense granule release in human platelets; human platelet-rich plasma, SFLLRN dense granule ATP release, luminescence; inhibition, %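 (compounds screened at 7.5 µM in platelet-rich plasma)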; 0.22% of 300,000 active;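 active means mean replicate score, as percent of positive control, at or above 50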
HIF activator = HIF pathway transcriptional activation | U2OS HRE-luciferase reporter, luminescence; normalized: DMSO 0%, desferrioxamine 100% | activation, % at 7.5 µM (by protocol) | 0.32% of 300,000 active | AID 1910;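 active means mean activation of at least 10% of the iron chelator positive control signal, with at least half of replicates also reaching 10%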
AI-2 QS modul = Vibrio harveyi AI-2 quorum sensing modulation. 0.4% of 300,000 active. Vibrio harveyi JMH597 AI-2 luminescence/OD600 ratio, 9 h; active compounds read low; strain lacks LuxN and CqsS sensors; 0 = neutral-control median. activity change, % at 7.5 µM; in the data active means activity change below about -75%, passing the limit was not always enough;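 further: luminescence divided by OD600 gain over 9 h not by final OD600 alone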
CHT inh = inhibits the human high affinity choline transporter. Q9GZV3. CHT-expressing cells, membrane potential dye, choline response; active compounds read low. B-score at 10 µM. 0.86% of 310,000 active. AID 488975;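 active means B-score over 3 SD under the library average, and starting fluorescence ratio not unusually high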;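 further: choline stimulus applied at its EC90 after an EC20 pre-addition; B-score computed on integrated fluorescence ratio after choline addition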
CHT act confirm = confirmation of human choline transporter (CHT) activators. 91% of 2,500 active. activation, % at 10 µM. shares compounds with CHT allo act. CHT-expressing cells, membrane potential dye fluorescence (FDSS); % of choline EC20–EC90 response window; HEK293 expressing CHT LV-AA mutant; choline added at its EC20;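 active means primary screen active, with duplicate mean activation above negative control mean plus 3 SD, cut at about 11% in these data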
HEK293 MP dye = activity in parental HEK293 cells lacking CHT; shares compounds with CHT allo act; membrane potential dye fluorescence (FDSS); measured after EC20 choline addition; ratio readout change at 10 µM, hits read low; 62% of 2,500 active; AID 623908;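 active means duplicate-averaged ratio beyond 3 SD from buffer wells, up or down, though filed actives are nearly all decreases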
Starred values were filed as active, the others as inactive; i = inactive; . = not tested or not shown.

SMILES	VLA-4 inh	CHT allo act	Platelet DG rel	HIF activator	AI-2 QS modul	CHT inh	CHT act confirm	HEK293 MP dye
CCOc1ccc2oc(C(=O)Nc3cc(C)ccn3)c(C)c2c1	12	i	38	0	22	i	.	.
CC1(C(=O)OCC(=O)NCCNC(=O)COC(=O)C2(C)CC2(Cl)Cl)CC1(Cl)Cl (stereo not drawn)	4	i	16	0	7	i	.	.
CCc1cc(=O)oc2cc(C)cc(OC(C)C(=O)NCCCN3CCOCC3)c12 (stereo not drawn)	4	i	-11	.	3	i	43*	-33*
COc1ccc(N/C=C\C(=O)c2ccc3ccccc3c2)cc1	9	i	-1	1	-3	i	.	.
CC(=O)c1ccc(NC(=O)c2ccn(C(=O)OCC(C)C)n2)cc1	-2	i	38	1	15	i	18*	-36*
COc1cccc(C(=O)Nc2cc([N+](=O)[O-])ccc2N2CCN(C)CC2)c1	-8	9.7*	-5	0	13	i	49*	-82*
C[C@]12CCC(O)CC1CCC1C2CC[C@]2(C)C(c3cc(C(F)(F)F)n[nH]3)CCC12 (stereo partly drawn)	0	i	2	-13	53	i	.	.
COc1ccc(C2=CSC3=NCCN23)cc1Br	1	6.6*	-7	-1	-8	i	29*	-47*
C#CCOCCOCCOCCNc1nc(N2CCN(C(=O)[C@H](CCC(=O)O)n3cc([C@@H](N)CO)nn3)CC2)nc(N2CCN(C(=O)[C@H](CCC(=O)O)n3cc([C@@H](N)CCSC)nn3)CC2)n1	0	.	.	.	.	.	.	.
CNC(=O)Cn1c(C)cc(=O)c2cccc(OC)c21	4	13*	3	0	11	i	64*	-89*
CCCCN(CCCNC(=O)c1ccc(CS(=O)(=O)c2c(Cl)cccc2Cl)o1)Cc1ccccc1	2	i	1	0	21	i	44*	-42*
CCN1CCN(Cc2cc(=O)oc3cc(C)cc(C)c23)CC1	5	7.1*	2	-1	15	i	40*	-42*
C=CCNC(=S)NNc1nc2sc3c(c2c(=O)[nH]1)CC(C)(C)OC3	5	i	13	-2	17	i	.	.
COc1ccc(-c2nc3cnccn3c2Nc2ccc(C)cc2)cc1	2	i	3	0	10	i	36*	-28*
CCOc1cc2c3c(c1)C(C)=CC(C)(C)N3C(=O)C2=O	22	i	-4	-1	28	i	.	.
O=c1c2ccccc2nc(SCCN2CCCCC2)n1CCc1ccccc1	0	7.8*	2	0	13	i	4	-27*
COc1cccc(/C=N/Nc2ccccc2C(=O)O)c1O	4	i	9	4	19	i	.	.
Nc1cc2nc3ccccc3oc-2cc1=O	-381	6.8*	.	.	.	i	13*	-38*
CCOC(=O)c1ccc(NC(=O)Nc2ccon2)cc1	48	i	10	3	15	i	30*	i
CN1CCN(c2ccc(S(=O)(=O)N3CCCCC3)cc2NC(=O)CCc2ccccc2)CC1	9	.	.	.	.	.	.	.
CN(C)CCCN(C(=O)c1ccco1)c1nc2c(F)cccc2s1	-17	i	-1	1	5	i	45*	-58*
COc1ccc(NC(=O)CSc2nc3ccccc3c(=O)n2CCCN2CCCCC2)c(OC)c1	12	12*	2	-1	1	i	73*	-39*
O=C(C[n+]1ccccc1)c1ccc(-c2ccccc2)cc1	6	i	2	2	26	i	.	.
COc1cc(OC)c(C(=O)NCc2cccnc2)cc1OC	-1	i	-6	0	12	i	.	.
CCOc1ccc(CN(C)C(=O)[C@H](Cc2ccccc2)NC(=O)OCc2ccccc2)cc1OC	3	i	13	0	5	i	.	.
SMILES	VLA-4 inh	CHT allo act	Platelet DG rel	HIF activator	AI-2 QS modul	CHT inh	CHT act confirm	HEK293 MP dye
Cc1ccc(S(=O)(=O)N2CCN(C(=O)C(Cc3ccccc3)NC(=O)c3ccccc3)CC2)cc1 (stereo not drawn)	-6	.	.	.	.	.	.	.
Cn1c(=O)c2c(nc(N3CCOCC3)n2CCCNC2=NCCC2)n(C)c1=O	8	8.8*	6	0	29	i	54*	-56*
CC(OC(=O)c1oc2ccccc2c1COc1ccccc1)C(N)=O (stereo not drawn)	16	i	-1	0	29	i	.	.
CCc1ccc(CN(C)C(=O)CCc2nc3ccccc3n(-c3ccc(OC)cc3)c2=O)cc1	-6	i	14	-1	9	i	26*	i
N=c1c2c(n(Cc3ccc(F)cc3)c3c1CCC3)CCC2	8	7.1*	0	0	18	i	49*	-50*
COc1ccc(OC)c(C2C(C(=O)c3cc4ccccc4o3)=C(O)C(=O)N2c2cc(C)on2)c1 (stereo not drawn)	10	i	-7	0	3	i	11*	i
Cc1nc2c(s1)sc1ccccc12	3	i	.	2	11	i	.	.
CCC1=[N+](C)c2cccc3cccc(c23)N1C	-5	9.6*	3	0	27	i	71*	-86*
CCOC(=O)c1cnc2ccc(Cl)cc2c1N1CCN(C)CC1	6	i	6	0	-16	i	.	.
COc1ccc(CNC(=O)c2cc(-c3cccs3)on2)cc1	-6	i	-7	0	-57	i	.	.
CCCn1cc(C(=O)OCC)c(=O)c2cc(F)c(F)cc21	-12	i	12	-1	13	i	.	.
COc1ccc(C(=O)COC(=O)CNC(=O)C2CCCCC2)c(OC)c1	-4	i	-47	0	30	i	.	.
CCn1cc(C(=O)Nc2sc(C)c(C)c2C(=O)OC)cn1	-10	i	-6	1	8	i	.	.
S=c1[nH]nc(COc2ccccc2)n1Cc1ccccc1	-11	i	6	1	5	i	.	.
Cc1cc(OC(C)C(=O)NCCCN2CCOCC2)c2c(C)c(C)c(=O)oc2c1 (stereo not drawn)	3	6.4*	0	0	6	i	62*	-48*
O=S(=O)(NCc1ccccc1)[C@@H]1CC2C=CC1C2 (stereo partly drawn)	-4	.	.	.	.	.	.	.
COc1ccc(C2C(C(=O)NCc3ccco3)c3ccccc3C(=O)N2C)cc1 (stereo not drawn)	-2	i	-9	-1	1	i	.	.
N#Cc1c(NCCN)nc(-c2ccco2)c2c1CCCC2	1	i	15	0	18	i	39*	-73*

Screening data deposited in PubChem by several laboratories.
